# Measured values published in PubChem BioAssay (NCATS).
# Values joined by “and” are separate entries in the source; they are usually repeats but may differ in a detail not shown here. Equal entries are not always repeated. Results filed as inconclusive are left out. Where a call stands in place of a potency, no number is given. Some compounds were tested as several samples or in several runs, with calls that do not always agree. Active and inactive are the calls of the source. Unless noted, the call rests on the fitted dose curve; in most records, active means well fitted curve in the direction sought with a large enough effect; inconclusive means small, poorly fitted or top-dose-only effect, or another doubt; inactive means no such curve, though single readings can be large; an effect the other way counts as inactive or inconclusive.
# Tests used:
# [1] = target: Cytochrome P450 2C19 (Homo sapiens) (UniProt P33261); experiment: qHTS Assay for Inhibitors and Substrates of Cytochrome P450 2C19 (AID 899); further: nearly all actives have a fitted effect of over 60% in size; further: potency means the concentration at half of the fitted maximal effect
# In short: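 Signal comes from luciferase acting on luciferin released by CYP2C19-mediated hydroxylation of Luciferin-H EGE, 10uM (KM). Assay mix: 5nM enzyme, 50mM KPO4; 60 min at 37C with NADPH regeneration. Data normalized against 57uM ketoconazole.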
# [2] = target: Muscarinic acetylcholine receptor M1 (Rattus norvegicus) (UniProt P08482); experiment: qHTS Assay for Antagonists of Acetylcholine Muscarinic M1 Receptor: Kinetic Measurement of Intracellular Calcium Response (AID 943); further: nearly all actives have a fitted effect of over 75% in size; further: potency means the concentration at half of the fitted maximal effect
# In short: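 Antagonism measured as reduction of carbachol-evoked (EC80, 100 nM final) calcium flux in rat M1-CHO cells after 10 min compound exposure. Fluo-4 signal read kinetically; ratio of maximal to basal fluorescence.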
# [3] = target: Muscarinic acetylcholine receptor M1 (Rattus norvegicus) (UniProt P08482); experiment: qHTS Assay for Antagonists of Acetylcholine Muscarinic M1 Receptor: Measurement of IP-One Response (AID 944); further: nearly all actives have a fitted effect of over 75% in size; further: potency means the concentration at half of the fitted maximal effect
# In short: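 IP1 accumulation measured via TR-FRET between d2-IP1 and Eu-cryptate anti-IP1 antibody after carbachol (200 nM, EC80) stimulation for 30 min; rat M1-transfected CHO cells received compound 10 min before agonist.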
# [4] = target: Pyruvate kinase (Leishmania mexicana) (UniProt Q27686); experiment: qHTS Validation Assay for Inhibitors of Leishmania Mexicana Pyruvate Kinase (AID 945); further: potency means the concentration at half of the fitted maximal effect
# In short: (§1)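 Read-out: luminescence from PKLight stop/detection reagent, data normalized to DMSO. Reaction: 0.2 nM E451W LmPYK, 0.5 mM PEP, 0.1 mM ADP, pH 7.2, 1 h room temperature.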
# [5] = target: Pyruvate kinase PKM (Homo sapiens) (UniProt P14618); experiment: qHTS Assay for Activators of Human Muscle Pyruvate Kinase (AID 954; active means well fitted curve in the direction sought with a large enough effect, not every such curve was filed as active)
# In short: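 A coupled luminescent readout tracked ATP made from ADP by purified PKM2. Final conditions included 0.1 nM enzyme, PEP and ADP at 0.5 and 0.1 mM, pH 7.2 imidazole buffer with BSA, and a one-hour room-temperature reaction.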
# [6] = Confirmation and Secondary Assay for Modulators of Hemoglobin Beta Chain Splicing at IVS2 654 locus (AID 910);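 further: HeLa cells stably carrying EGFP split by mutant beta-globin IVS2-654 intron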
# In short: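 HeLa cells stably expressing EGFP interrupted by β-globin IVS2-654 intron, seeded overnight in Opti-MEM/2% FCS, then treated 2 days at 37 °C. Restored splicing read as total peak GFP intensity per well by laser scanning cytometry (488 nm excitation, 500–520 nm emission); 500 nM antisense PNA as control.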
# [7] = Confirmation and Secondary Assay for Modulators of Hemoglobin Beta Chain Splicing at IVS2 705 locus (AID 930);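 further: HeLa cells stably expressing the EGFP-705 splicing reporter; GFP fluorescence per well restored by corrected splicing of the IVS2-705 intron in EGFP; series mostly up to about 46 µM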
# In short: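 Secondary splice-site specificity test uses HeLa expressing CMV-driven EGFP interrupted by IVS2-705; cells were treated 2 days at 37C with 500 nM antisense PNA as positive control.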
# [8] = qHTS Assay for Identification of Small Molecule Agonists for Thrombopoietin (TPO) Signaling Pathway (AID 917); further: potency means the concentration at half of the fitted maximal effect
# In short: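 Ba/F3 (mouse) + hTPO receptor + GpIIb-promoter luciferase; IL-3 withdrawn overnight; compound + 26 pM TPO (EC50), 24 hrs, 37 C, 5% CO2; Steadylite luminescence, 10 min RT.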
# [9] = target: Pyruvate kinase (Leishmania mexicana) (UniProt Q27686); experiment: qHTS Validation Assay for Activators of Leishmania Mexicana Pyruvate Kinase (AID 959)
# In short: as §1
# [10] = MultiTox-Fluor Cytotoxicity Assay - LYMP1-002 - Live Cells (AID 955);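 further: cells exposed to compound for 16 hours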
# In short: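 After 16 h compound exposure at 37 C, live LYMP1-002 lymphoblastoid cells (2500/well) were quantified by cleavage of cell-permeant GF-AFC substrate, read at 405/510 nm after 60 min. Concentration-response fitted with Hill equation for AC50.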
# [11] = MultiTox-Fluor Cytotoxicity Assay - LYMP1-002 - Dead Cells (AID 960); further: nearly all actives have a fitted effect of over 60% in size
# In short: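 Dead-cell fluorescence (Ex/Em 485/520) after 16 h compound exposure at 37 C of LYMP1-002 lymphoblastoid cells in complete medium; AC50 by Hill equation, with data scaled between DMSO and 15 uM tetraoctylammonium bromide.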
# [12] = MultiTox-Fluor Cytotoxicity Assay - LYMP1-003 - Dead Cells (AID 961); further: nearly all actives have a fitted effect of over 70% in size
# In short: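 Human lymphoblastoid LYMP1-003 cells (2500/well) were treated with compounds for 16 hr at 37 C in complete medium. Dead-cell protease release was read by bis-AAF-R110 fluorescence (Ex/Em 485/520). AC50 came from Hill fits, normalized to DMSO and 15 uM tetraoctylammonium bromide.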
# [13] = target: Pyruvate kinase PKM (Homo sapiens) (UniProt P14618); experiment: qHTS Assay for Inhibitors of Human Muscle Pyruvate Kinase (AID 958)
# In short: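 Human PKM2 activity is measured as ATP generation, detected by luciferase-coupled luminescence. The enzyme (0.1 nM) acts on 0.5 mM PEP and 0.1 mM ADP for 1 h at ambient temperature; data are normalized to uninhibited and full-inhibition wells.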
# [14] = MultiTox-Fluor Cytotoxicity Assay - LYMP1-001 - Dead Cells (AID 946)
# In short: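 AC50 from Hill fit of concentration-response; data normalized to DMSO (basal) and 15 uM tetraoctylammonium bromide (100%). LYMP1-001 lymphoblastoid cells, 2500/well, 16 hr compound at 37 C; dead-cell protease fluorescence, Ex/Em 485/520.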
# [15] = MultiTox-Fluor Cytotoxicity Assay - LYMP1-001 - Live Cells (AID 947)
# [16] = qHTS Assay for Identification of Small Molecule Agonists for NFkB Signaling Pathway (AID 928; calls by dose curve); conditions: NFkB beta-lactamase reporter cells, blue/green ratio
# In short: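 Activators were sought with TNF alpha co-added at 10 pM final (its EC50) to beta-lactamase reporter cells. Cells were plated in OPTI MEM with 0.5% FBS and exposed for 5 hrs at 37 C. The FRET substrate ratio was read at 460 and 530 nm.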
# [17] = Cell Viability - LYMP2-001 (AID 921); further: series mostly up to about 92 µM; nearly all actives have a fitted effect of over 70% in size
# In short: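 CellTiter-Glo luminescence (intracellular ATP) after 24 hr compound exposure at 37 C, 2500 lymphoblastoid cells/well in complete medium. AC50 fitted with standard Hill equation; tetraoctylammonium bromide positive control.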
# [18] = Cell Viability - LYMP1-002 - Assay at 16 hr (AID 948)
# In short: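 LYMP1-002 human lymphoblastoid cells, 2500/well; 5 hr 37 C; cpd 16 hr 37 C; CellTiter-Glo 30 min RT; luminescence (ATP). Concentration-response, Hill-fit AC50. Pos ctrl tetraoctylammonium bromide.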
# [19] = qHTS Assay for Identification of Small Molecule Antagonists for Thrombopoietin (TPO) Signaling Pathway (AID 918); conditions: TPO-dependent cell signaling reporter, antagonist mode; further: potency means the concentration at half of the fitted maximal effect; nearly all actives have a fitted effect of over 60% in size
# In short: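 Inhibition read as reduced luciferase luminescence after 24 h at 37 C in IL-3-deprived Ba/F3 cells carrying human TPO receptor and GPIIb-promoter reporter, stimulated with 26 pM TPO (final, its EC50) alongside compound.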
# Chain of Pyruvate kinase (Leishmania mexicana) (Q27686 2-499 E452W): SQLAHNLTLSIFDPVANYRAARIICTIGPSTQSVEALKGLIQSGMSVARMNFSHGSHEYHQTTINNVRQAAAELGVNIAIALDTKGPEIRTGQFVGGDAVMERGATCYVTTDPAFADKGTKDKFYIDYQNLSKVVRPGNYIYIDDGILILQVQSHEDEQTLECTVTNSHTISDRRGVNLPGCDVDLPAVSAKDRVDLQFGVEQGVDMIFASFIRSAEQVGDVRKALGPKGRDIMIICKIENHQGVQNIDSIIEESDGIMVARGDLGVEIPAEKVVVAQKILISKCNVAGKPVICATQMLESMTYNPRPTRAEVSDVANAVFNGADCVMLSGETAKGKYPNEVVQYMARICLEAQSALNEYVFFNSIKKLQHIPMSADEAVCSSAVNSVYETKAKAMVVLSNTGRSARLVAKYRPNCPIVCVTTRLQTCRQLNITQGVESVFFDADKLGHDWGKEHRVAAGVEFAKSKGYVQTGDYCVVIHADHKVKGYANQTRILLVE
# Chain of Pyruvate kinase PKM (Homo sapiens) (P14618 whole entry, looked up): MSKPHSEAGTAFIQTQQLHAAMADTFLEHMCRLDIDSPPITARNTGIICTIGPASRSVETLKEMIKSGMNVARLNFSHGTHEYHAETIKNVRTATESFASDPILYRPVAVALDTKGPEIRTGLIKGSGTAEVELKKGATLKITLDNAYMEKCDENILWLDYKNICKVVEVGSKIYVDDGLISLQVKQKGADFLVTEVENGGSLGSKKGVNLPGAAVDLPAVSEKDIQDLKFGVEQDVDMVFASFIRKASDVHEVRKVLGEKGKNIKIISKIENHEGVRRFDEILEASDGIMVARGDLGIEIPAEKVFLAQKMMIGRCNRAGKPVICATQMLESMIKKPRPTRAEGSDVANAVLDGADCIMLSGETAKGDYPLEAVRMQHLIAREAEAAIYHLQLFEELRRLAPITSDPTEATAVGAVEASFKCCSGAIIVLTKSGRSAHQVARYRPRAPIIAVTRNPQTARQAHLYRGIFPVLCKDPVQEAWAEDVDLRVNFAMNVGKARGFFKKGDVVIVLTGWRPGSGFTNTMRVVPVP
# Chain of Muscarinic acetylcholine receptor M1 (Rattus norvegicus) (P08482 whole entry, looked up): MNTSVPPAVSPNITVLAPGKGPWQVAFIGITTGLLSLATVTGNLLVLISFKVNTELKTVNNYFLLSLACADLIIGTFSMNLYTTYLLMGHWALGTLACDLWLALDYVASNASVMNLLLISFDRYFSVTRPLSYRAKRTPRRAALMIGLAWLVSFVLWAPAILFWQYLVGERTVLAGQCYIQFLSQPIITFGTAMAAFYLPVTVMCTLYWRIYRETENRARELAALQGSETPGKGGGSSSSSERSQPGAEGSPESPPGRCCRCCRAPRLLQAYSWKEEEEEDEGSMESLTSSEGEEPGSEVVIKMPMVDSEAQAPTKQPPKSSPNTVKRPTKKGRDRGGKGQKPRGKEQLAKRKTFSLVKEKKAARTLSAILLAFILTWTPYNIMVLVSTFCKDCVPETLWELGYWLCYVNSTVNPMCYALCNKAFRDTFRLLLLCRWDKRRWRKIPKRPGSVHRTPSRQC
# Chain of Cytochrome P450 2C19 (Homo sapiens) (P33261 whole entry, looked up): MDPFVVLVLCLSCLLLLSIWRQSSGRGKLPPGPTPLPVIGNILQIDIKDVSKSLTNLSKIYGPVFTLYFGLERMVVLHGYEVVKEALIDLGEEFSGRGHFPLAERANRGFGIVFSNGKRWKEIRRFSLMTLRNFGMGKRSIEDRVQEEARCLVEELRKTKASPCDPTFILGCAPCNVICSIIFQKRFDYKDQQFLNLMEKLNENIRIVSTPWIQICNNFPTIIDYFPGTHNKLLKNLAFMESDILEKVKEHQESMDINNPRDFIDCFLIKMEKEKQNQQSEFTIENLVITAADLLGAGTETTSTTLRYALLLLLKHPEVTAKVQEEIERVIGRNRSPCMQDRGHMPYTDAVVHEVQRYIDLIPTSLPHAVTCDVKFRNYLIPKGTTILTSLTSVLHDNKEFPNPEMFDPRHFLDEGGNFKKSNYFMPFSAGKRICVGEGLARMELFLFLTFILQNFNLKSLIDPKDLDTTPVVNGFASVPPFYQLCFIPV
structure (smiles),measurement,setting,value
O=C(O)c1cc([N+](=O)[O-])ccc1NCCCc1ccccc1,Potency,[1],inactive
same,Potency,[2],inactive
same,Potency,[3],inactive
same,Potency,[4],inactive
same,outcome,[5],inactive
Nc1cc(-c2ccncc2)c[nH]c1=O,Potency,[1],5.01 µM (active)
same,outcome,[6],inactive
same,outcome,[7],inactive
Cc1cc(NC(=O)Nc2ccc3c(ccn3C)c2)sn1,Potency,[1],inactive and 3.16 µM (active)
same,Potency,[8],1.58 µM (active)
same,Potency,[2],inactive
same,outcome,[5],inactive
same,Potency,[9],inactive
c1cnc2c(c1)ccc1cccnc12,Potency,[1],inactive
same,Potency,[2],inactive
same,Potency,[3],inactive
same,Potency,[4],inactive
same,outcome,[5],inactive
same,Potency,[10],inactive
same,Potency,[11],inactive
same,Potency,[12],inactive
COC(=O)c1c(C)[nH]c(C)c1C(=O)c1ccccc1Cc1ccccc1,Potency,[1],0.1 µM (active)
same,Potency,[8],inactive
same,Potency,[3],inactive
same,Potency,[4],inactive
same,outcome,[5],inactive
Cc1ccc(O)c(N=Nc2ccccc2)n1,Potency,[1],3.98 µM (active) and inactive
same,Potency,[8],0.0794 µM (active)
same,Potency,[3],inactive
same,Potency,[4],6.31 µM (active)
same,outcome,[5],inactive
same,Potency,[13],6.31 µM (active)
same,Potency,[9],inactive
O=C(Nc1ccccc1)c1cc([N+](=O)[O-])ccc1Cl,Potency,[1],inactive and 794 nM (active)
same,Potency,[8],1.58 µM (active)
same,Potency,[3],inactive
same,outcome,[5],inactive
same,Potency,[9],inactive
Oc1ccccc1O,Potency,[1],inactive
same,Potency,[4],inactive
same,Potency,[14],inactive
same,Potency,[15],inactive
same,outcome,[5],inactive
same,Potency,[10],inactive
N.N.O=C(O)C1(C(=O)O)CCC1.[Pt],Potency,[1],3.98 µM (active)
same,outcome,[6],inactive
same,Potency,[8],inactive
same,outcome,[7],inactive
same,Potency,[2],inactive
same,Potency,[3],inactive
same,Potency,[4],inactive
same,outcome,[5],inactive
COc1cc2c(CCNC(C)=O)c[nH]c2cc1Cl,Potency,[1],inactive and 5.01 µM (active)
same,Potency,[16],3.16 µM (active)
same,Potency,[4],inactive
same,outcome,[5],inactive
N[C@H](CCCP(=O)(O)O)C(=O)O,Potency,[1],inactive
same,Potency,[8],inactive
same,Potency,[2],inactive
same,Potency,[4],inactive
same,outcome,[5],inactive
N#C/C(=C\c1ccc(O)c(O)c1)C(=O)NCc1ccccc1,Potency,[1],inactive
same,Potency,[2],inactive
same,Potency,[4],inactive
same,outcome,[5],inactive
CCCSc1ccc2nc(NC(=O)OC)[nH]c2c1,outcome,[1],inactive
same,outcome,[6],inactive
same,outcome,[7],inactive
NC(N)=NC(=O)c1nc(Cl)c(N2CCCCCC2)nc1N,Potency,[1],5.01 µM (active)
same,outcome,[6],inactive
same,outcome,[7],inactive
same,Potency,[3],inactive
same,outcome,[5],inactive
same,Potency,[9],inactive
Clc1ccccc1-c1nc(-c2ccncc2)no1,Potency,[1],0.0631 µM (active)
S=c1[nH]c2ccccc2s1,outcome,[6],inactive
same,Potency,[17],inactive
same,outcome,[7],inactive
same,Potency,[14],inactive
same,Potency,[15],inactive
same,Potency,[18],inactive
same,Potency,[10],inactive
same,Potency,[11],inactive
same,Potency,[12],inactive
NCCCCC(=O)O,outcome,[6],inactive
same,Potency,[8],inactive
same,outcome,[7],inactive
same,Potency,[2],inactive
same,Potency,[3],inactive
same,Potency,[4],inactive
same,outcome,[5],inactive
O=C(O)c1cc(=O)c2c(Cl)cc(Cl)cc2[nH]1,Potency,[1],inactive
same,outcome,[6],inactive
same,Potency,[8],inactive
same,outcome,[7],inactive
same,Potency,[4],inactive
same,outcome,[5],inactive
O=c1[nH]c2cc([N+](=O)[O-])c([N+](=O)[O-])cc2[nH]c1=O,Potency,[1],inactive
same,Potency,[8],inactive
same,Potency,[2],inactive
same,Potency,[3],inactive
same,Potency,[4],inactive
same,outcome,[5],inactive
O=C(O)c1cc(=O)c2ccccc2[nH]1,outcome,[6],inactive
same,Potency,[8],inactive
same,outcome,[7],inactive
same,Potency,[3],inactive
same,outcome,[5],inactive
CCC1C(=O)OCC1Cc1cncn1C (configuration not stated),Potency,[1],7.94 µM (active)
CC(C)(C=O)Cc1cc(C(C)(C)C)c(O)c(C(C)(C)C)c1,Potency,[1],inactive
same,Potency,[8],inactive
same,Potency,[2],inactive
same,Potency,[4],inactive
same,outcome,[5],inactive
CN(C)C(N)=NCCC[C@H](N)C(=O)O,Potency,[1],inactive
same,Potency,[8],inactive
same,Potency,[2],inactive
same,Potency,[3],inactive
same,Potency,[4],inactive
same,outcome,[5],inactive
Nc1ccc(O)c(C(=O)O)c1,Potency,[1],5.01 µM (active)
same,Potency,[17],inactive
same,Potency,[14],inactive
same,Potency,[15],inactive
same,Potency,[18],inactive
same,Potency,[10],inactive
same,Potency,[11],inactive
same,Potency,[12],inactive
CC(=O)SCC[N+](C)(C)C,Potency,[1],inactive
same,Potency,[8],inactive
same,Potency,[2],inactive
same,Potency,[3],inactive
same,Potency,[4],inactive
same,outcome,[5],inactive
N=c1ccn2c(n1)O[C@H]1[C@H](O)[C@@H](CO)O[C@H]12,Potency,[1],inactive
COc1ccccc1N1CCN(CCCCNS(=O)(=O)c2cccc3c(N(C)C)cccc23)CC1,Potency,[1],0.501 µM (active)
same,Potency,[2],11.2 µM (active)
same,Potency,[4],inactive
same,outcome,[5],inactive
Fc1ccc(C(OCCCc2cnc[nH]2)c2ccc(F)cc2)cc1,Potency,[1],0.004 µM (active)
same,Potency,[2],5.01 µM (active)
same,Potency,[3],7.94 µM (active)
same,Potency,[4],inactive
same,outcome,[5],inactive
CN=c1nc(-c2ccccc2)n(-c2ccccc2)s1,Potency,[1],3.16 µM (active)
same,Potency,[19],2.51 µM (active)
same,Potency,[3],12.6 µM (active)
same,Potency,[4],5.01 µM (active)
same,outcome,[5],inactive
same,Potency,[13],25.1 µM (active)
same,Potency,[9],inactive
O=C1C(SCCO)=C(SCCO)C(=O)c2ccccc21,Potency,[1],501 nM (active) and 79.4 nM (active)
same,Potency,[19],1.26 µM (active)
same,Potency,[2],inactive
same,Potency,[3],10 µM (active)
same,Potency,[4],inactive
same,outcome,[5],inactive
Oc1cc2c(cc1O)CN(C(=S)NCCc1ccc(Cl)cc1)CCC2,Potency,[1],5.01 µM (active) and 316 nM (active)
same,Potency,[2],inactive
same,Potency,[3],inactive
same,Potency,[4],inactive
same,Potency,[13],inactive
